# This is a sample that favours compounds with a hit; in the whole collection about 4.6% have one here.
# NALP3 yeast inh = NALP3 inhibition in yeast; 330,000 tested, 0.39% active; AID 2825; Yeast reconstituted NLRP3/ASC/caspase-1, beta-gal luminescence, 24 h; inhibition, % at 10 µM;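 active = inhibition of 50% or more; inactive = inhibition below 50%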;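 also: plate controls were induced DMSO wells for no effect and uninduced yeast grown without galactose for full effect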
# tim10-1 inh = inhibits growth of tim10-1 mutant yeast. inhibition, % at 20 µM. S. cerevisiae tim10-1 ts strain growth, BacTiter-Glo, 24 h. 330,000 tested, 2.2% active. AID 463190;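 active = inhibition of at least 40%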;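 also: mutant grown at 25 °C; 0% = DMSO wells with yeast and 100% = wells holding no yeast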
# SKKanGAS inh = SKKanGAS growth inhibition; S. pyogenes SKKanGAS, kanamycin growth, BacTiter-Glo, 6 h; inhibition, % at 7.5 µM; 300,000 tested, 1.3% active; AID 1662;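 active = mean replicate score, as percent of positive control median, at least 50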;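 also: strain carries kanamycin resistance gene driven by streptokinase promoter and grows in 40 µg/ml kanamycin; loss of luminescence reflects streptokinase promoter inhibition or plain growth inhibition; 0% = median of DMSO wells and 100% = positive control at its reference dose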
# TIM10 inh = growth inhibitors of TIM10 yeast strain. S. cerevisiae TIM10 strain growth, BacTiter-Glo luminescence, 24 h. inhibition, % at 10 µM. 330,000 tested, 1.4% active. AID 463195;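 active = inhibition of 40% or more at the single tested concentration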;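 also: wild-type TIM10 isogenic control strain grown at permissive 25 °C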
# tim23-1 inh = inhibits growth of tim23-1 mutant yeast | S. cerevisiae tim23-1 growth, BacTiter-Glo luminescence, 24 h | inhibition, % at 20 µM | 330,000 tested, 1.3% active | AID 463212;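 active = growth inhibition of the mutant yeast at or above 50%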;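 also: temperature-sensitive mutant grown at 25 °C; plate controls were DMSO-treated mutant yeast for no effect and medium wells lacking yeast for full effect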
# NALP3 yeast conf = confirmation of NALP3 inhibitors in yeast. shares compounds with NALP3 yeast inh. yeast expressing human NALP3, luminescence. inhibition, % at 10 µM. 1,300 tested, 81% active. AID 435006; in the data active = inhibition above about 48%
# Casp1 ASC ctr = caspase-1-ASC yeast counter-screen hit; shares compounds with NALP3 yeast inh; yeast expressing Caspase-1-ASC, luminescence counter screen; inhibition, % at 10 µM; 1,000 tested, 66% active; AID 488784
# NALP3 yeast rt = retest-confirmed inhibitor of NALP3 in yeast. yeast expressing human NALP3, luminescence read-out. shares compounds with NALP3 yeast inh. inhibition, % at 10 µM. AID 488794. 1,000 tested, 53% active
# tim10-1 conf = tim10-1 yeast growth inhibition, confirmed | shares compounds with tim10-1 inh | inhibition, % at 20 µM | AID 463213 | 7,400 tested, 56% active | S. cerevisiae tim10-1 ts strain growth, BacTiter-Glo, 24 h;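 active = inhibition of yeast growth at or above a set limit in either of two repeat tests at 20 µM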;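 also: tim10-1 mutant grown at permissive 25 °C to find synthetic lethal compounds; 0% = DMSO yeast wells and 100% = medium wells without yeast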
# TIM10 conf = TIM10 yeast growth inhibition, confirmed; shares compounds with TIM10 inh; 4,600 tested, 63% active; inhibition, % at 10 µM; AID 463215; S. cerevisiae tim10 strain growth, BacTiter-Glo luminescence, 24 h;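 active = inhibition of yeast growth at or above a set limit in either of two replicates at 10 µM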;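 also: this counterscreen used the strain with wild-type TIM10; 0% = yeast with DMSO and 100% = medium wells lacking yeast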
# tim23-1 conf = confirmation of tim23-1 mutant yeast growth inhibitors; shares compounds with tim23-1 inh; S. cerevisiae tim23-1 growth, BacTiter-Glo luminescence, 24 h; inhibition, % at 20 µM; 4,400 tested, 83% active;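 active = inhibition above about 39% in either of two replicate wells at 20 µM, limit read from the data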;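 also: temperature-sensitive tim23-1 mutant grown at 25 °C; 0% = DMSO wells with yeast and 100% = medium wells without yeast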
# Active calls of the source: *; nt = no result given. Rule as the data show it, unless noted: active = inhibition above about 50%; inactive = the rest.
SMILES,NALP3 yeast inh,tim10-1 inh,SKKanGAS inh,TIM10 inh,tim23-1 inh,NALP3 yeast conf,tim10-1 conf,others
COc1ccc(C(c2ccc(OC)cc2)C(Cl)(Cl)Cl)cc1,17,-15,nt,-5,-2,nt,nt,
CN[C@H]1C[C@H]2O[C@@](C)([C@H]1OC)n1c3ccccc3c3c4c(c5c6ccccc6n2c5c31)C(=O)NC4,97*,58*,18,74*,64*,99*,44*,TIM10 conf=67*;tim23-1 conf=70*
O=c1[nH]c(CN2CC=C(c3ccccc3)CC2)nc2cc(C(F)(F)F)ccc12,1,10,6,5,-6,nt,nt,
O=c1oc2ccccc2c(O)c1[C@H]1c2ccc(O)cc2Oc2c1c(=O)oc1ccccc21,79*,53*,-4,69*,57*,85*,58*,Casp1 ASC ctr=87*;NALP3 yeast rt=78*;TIM10 conf=59*;tim23-1 conf=48*
N=c1sccn1Cc1ccccc1F,nt,nt,-1,nt,nt,nt,nt,
O=C(COc1ccc2ccc(=O)oc2c1)N1CCC(C(=O)O)(c2ccccc2)CC1,4,6,4,5,15,nt,nt,
C/C=C1/C[N+]2(C)CCC34C(=C(C=O)[C@H]1C[C@@H]32)Nc1ccccc14 (stereo partly specified),2,-25,nt,-3,4,nt,nt,
C[C@]1(O)CCC2C3CC[C@@H]4CC(=O)CC[C@]4(C)C3CC[C@@]21C (stereo partly specified),55*,-1,nt,-12,27,69*,nt,Casp1 ASC ctr=68*;NALP3 yeast rt=42
CN1[C@@H]2CC[C@H]1CC(OC1c3ccccc3CCc3ccccc31)C2 (stereo partly specified),25,26,nt,11,0,nt,nt,
CN1CCc2cc3c(c4c2C1Cc1ccccc1-4)OCO3 (stereo unspecified),39,33,4,28,67*,nt,nt,tim23-1 conf=67*
Cc1ccc(OC(F)F)c(N2C(=O)C3C4CCC(O4)C3C2=O)c1 (stereo unspecified),6,1,nt,0,-4,nt,nt,
Nc1ccccc1Cl,6,-14,nt,2,-8,nt,nt,
O=C1NC(=O)N(c2ccccc2)C(=O)/C1=C\c1ccc([N+](=O)[O-])s1,11,66*,-4,85*,68*,nt,76*,TIM10 conf=26;tim23-1 conf=76*
COC12CCC3(CC1C(C)(O)C(C)(C)C)[C@H]1Cc4ccc(O)c5c4[C@@]3(CCN1CC1CC1)C2O5 (stereo partly specified),1,2,nt,5,-5,nt,nt,
O=C(CSC1c2ccccc2-c2ccccc21)N/N=C/c1ccccc1O,24,29,5,47*,52*,nt,nt,TIM10 conf=58*;tim23-1 conf=58*
Cc1nc2ccccc2c(=O)n1/N=C/c1cc(Br)cc(Br)c1O,12,39,99*,73*,83*,nt,nt,TIM10 conf=25;tim23-1 conf=89*
CCN(CCNc1ccc([N+](=O)[O-])c2cccnc12)S(=O)(=O)c1ccccc1,1,1,-9,3,-8,nt,nt,
C[C@]12CCC3C(CC[C@H]4C[C@@H](O)CC[C@]34C)C1C/C(=N/O)[C@@H]2O (stereo partly specified),36,19,nt,7,29,nt,nt,
CN(C)C(=O)Oc1ccc2oc(=O)cc(-c3cc4ccccc4o3)c2c1,20,40,-2,19,29,nt,8,
COC(=O)C1=C(c2ccc(C(C)=O)cc2)C[C@@H]2CC[C@H]1N2C(=O)NC(C)C,11,1,nt,-1,9,nt,nt,
Cc1cc(C=C2C(=O)N(C)C(=S)N(C)C2=O)c(C)n1C1CCCC1,22,47*,2,21,41,nt,20,
O=C(COC(=O)Cc1ccccc1)NNC(=O)c1ccc([N+](=O)[O-])cc1,7,-3,nt,3,5,nt,nt,
Cc1c2ccncc2c(C)c2c1[nH]c1ccccc12,82*,63*,86*,57*,56*,93*,31,Casp1 ASC ctr=72*;NALP3 yeast rt=40;TIM10 conf=70*;tim23-1 conf=62*
COc1ccc2c(C)c(CCC(=O)N3C[C@H]4C[C@@H](C3)c3cccc(=O)n3C4)c(=O)oc2c1,19,-16,0,-3,-3,nt,nt,
C[C@]12CC[C@@H](O)C[C@@H]1CC[C@@H]1[C@@H]2CC[C@]2(C)C(=O)CC[C@@H]12,56*,22,-4,-21,37,67*,nt,Casp1 ASC ctr=60*;NALP3 yeast rt=61*
SMILES,NALP3 yeast inh,tim10-1 inh,SKKanGAS inh,TIM10 inh,tim23-1 inh,NALP3 yeast conf,tim10-1 conf,others
Cc1ccc(Oc2cc(NN3CCCCC3)c([N+](=O)[O-])cc2[N+](=O)[O-])c([N+](=O)[O-])c1,23,11,10,15,17,nt,nt,
Oc1ccc2c3c1OC1c4oc5ccccc5c4C[C@@]4(O)[C@@H](C2)N(CC2CC2)CC[C@]314 (stereo partly specified),7,13,nt,3,15,nt,nt,
CC1CCN(c2cc(Br)c([N+](=O)[O-])cc2F)CC1,68*,15,-5,-10,19,73*,nt,Casp1 ASC ctr=77*;NALP3 yeast rt=58*
C[C@]12CCC3[C@@H](CCC4=CC(=O)CC[C@@]43CO)C1CCC2=O (stereo partly specified),1,5,0,-14,12,nt,nt,
O=C(c1ccc2c(c1)ncn2-c1ccc(F)cc1F)N1CCC2(CC1)OCCO2,12,11,1,-4,17,nt,nt,
CCOC(=O)[C@@H]1[C@H]2COc3ccc(Br)cc3[C@H]2N2C(=O)N(c3cccc(C)c3)C(=O)[C@]12C,5,23,nt,15,34,nt,nt,
COc1ccc(C[C@H]2NC[C@H](O)[C@H]2OC(C)=O)cc1,98*,73*,0,75*,36,99*,69*,TIM10 conf=81*
CC[C@]12CC[C@H](O)CC1=CCC1C2CC[C@]2(C)C(=O)CCC12 (stereo partly specified),67*,-16,nt,-21,-60,60*,nt,
COC(=O)C1=C(c2cccc(OCc3ccccc3)c2)C[C@@H]2CC[C@H]1N2C(=O)NCc1ccc2[nH]ccc2c1,3,3,nt,9,11,nt,nt,
CC(C)(C)c1cc(C=C(C#N)C#N)cc(C(C)(C)C)c1O,76*,78*,nt,70*,62*,91*,82*,Casp1 ASC ctr=98*;NALP3 yeast rt=96*;TIM10 conf=83*;tim23-1 conf=72*
C[C@H]1C[C@@H](C)C(=O)[C@@H]([C@H](O)CC2CC(=O)NC(=O)C2)C1,98*,58*,-2,72*,77*,99*,23,Casp1 ASC ctr=100*;NALP3 yeast rt=99*;TIM10 conf=63*;tim23-1 conf=-10
CC(=O)O[C@H]1CC[C@@]2(C)C(=CC[C@@H]3[C@@H]2CC[C@]2(C)C(=O)CC[C@@H]32)C1,58*,-31,nt,-125,7,59*,nt,Casp1 ASC ctr=59*;NALP3 yeast rt=40
COc1cc(C=C2C(=O)NC(=O)NC2=O)ccc1O,0,4,0,94*,0,nt,nt,TIM10 conf=-4

# Assay outcomes (PubChem BioAssay)
